Measured values reported in the supplement of paper PMC10849652.
Targets with a hit are over-represented here; the source holds about 7,900 in all. About 0.6% of all pairs of compound and target were hits. Values without a mark were called inactive.

What was measured:
Test in all cases: log2 fold change, soluble protein after heating vs DMSO (PISA); higher = thermal stabilisation; K562 cells, 10 uM, 30 min; active = over 0.2 and 3.5 SD of the protein, either way, in both replicates (recomputed)
bafetinib = compound: Cc1ccc(NC(=O)c2ccc(CN3CC[C@H](N(C)C)C3)c(C(F)(F)F)c2)cc1Nc1nccc(-c2cncnc2)n1 [bafetinib]
Procedure, shortened: (§1)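 Soluble protein was quantified by TMTpro 16plex LC-MS/MS after channel sums were equalised. It was obtained as the supernatant after 21,000xg for 90 min from pooled aliquots of K562 cells (2×10^6 cells/mL, 10 μM compound, 30 min) heated for 3 min across 48°C-58°C and extracted in PBS with 0.5% NP-40 at 4°C. Thermal stability values are relative to control samples and come from duplicates. They are given as log2 fold changes.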

[1] = compound: Cc1cccc(CC(=O)N2CCc3c2ccc(-c2cn(C)c4ncnc(N)c24)c3F)n1
Procedure, shortened: as §1

nilotinib = compound: Cc1cn(-c2cc(NC(=O)c3ccc(C)c(Nc4nccc(-c5cccnc5)n4)c3)cc(C(F)(F)F)c2)cn1 [nilotinib]
Procedure, shortened: as §1

[2] = compound: Cc1nc(Nc2n[nH]c3c2CN(C(=O)N[C@H](CN(C)C)c2ccccc2)C3(C)C)c2sccc2n1
Procedure, shortened: as §1

dasatinib = compound: Cc1nc(Nc2ncc(C(=O)Nc3c(C)cccc3Cl)s2)cc(N2CCN(CCO)CC2)n1 [dasatinib]
Procedure, shortened: as §1

[3] = compound: Cc1ncc(-c2ccnc(Nc3ccc(S(C)(=O)=O)cc3)n2)n1C(C)C
Procedure, shortened: as §1

[4] = compound: Cn1cc(-c2ccc3c(c2)CCN3C(=O)Cc2cccc(C(F)(F)F)c2)c2c(N)ncnc21
Procedure, shortened: as §1

[5] = compound: Cn1cc(-c2ccc3nnc(C(F)(F)c4ccc5ncccc5c4)n3n2)cn1
Procedure, shortened: as §1

tipifarnib = compound: Cn1cncc1[C@@](N)(c1ccc(Cl)cc1)c1ccc2c(c1)c(-c1cccc(Cl)c1)cc(=O)n2C [tipifarnib]
Procedure, shortened: as §1

mubritinib = compound: FC(F)(F)c1ccc(/C=C/c2nc(COc3ccc(CCCCn4ccnn4)cc3)co2)cc1 [mubritinib]
Procedure, shortened: as §1

[6] = compound: NC(=O)Nc1cc(-c2cccc(F)c2)sc1C(=O)N[C@H]1CCCNC1
Procedure, shortened: as §1

[7] = compound: NC(=O)c1cnc(N[C@@H]2CCCC[C@@H]2N)nc1Nc1cccc(-n2nccn2)c1
Procedure, shortened: as §1

[8] = compound: NC1(c2ccc(-c3nc4ccn5c(=O)[nH]nc5c4cc3-c3ccccc3)cc2)CCC1
Procedure, shortened: as §1

[9] = compound: NCC(=O)Nc1ccc(-n2nc(C(F)(F)F)cc2-c2ccc3c(ccc4ccccc43)c2)cc1
Procedure, shortened: as §1

entinostat = compound: Nc1ccccc1NC(=O)c1ccc(CNC(=O)OCc2cccnc2)cc1 [entinostat]
Procedure, shortened: as §1

vorinostat = compound: O=C(CCCCCCC(=O)Nc1ccccc1)NO [vorinostat]
Procedure, shortened: as §1

citarinostat = compound: O=C(CCCCCCNC(=O)c1cnc(N(c2ccccc2)c2ccccc2Cl)nc1)NO [citarinostat]
Procedure, shortened: as §1

silmitasertib = compound: O=C(O)c1ccc2c(c1)nc(Nc1cccc(Cl)c1)c1ccncc12 [silmitasertib]
Procedure, shortened: as §1

[10] = compound: O=C1NC(=O)C(c2cnc3ccccn23)=C1c1cn2c3c(cc(F)cc13)CN(C(=O)N1CCCCC1)CC2
Procedure, shortened: as §1

[11] = compound: c1cc(OCCN2CCCCC2)cc(-c2n[nH]c3ccc(-c4nnc[nH]4)cc23)c1
Procedure, shortened: as §1

UniProt Q8TBN0, sequence (Q8TBN0 whole entry, looked up): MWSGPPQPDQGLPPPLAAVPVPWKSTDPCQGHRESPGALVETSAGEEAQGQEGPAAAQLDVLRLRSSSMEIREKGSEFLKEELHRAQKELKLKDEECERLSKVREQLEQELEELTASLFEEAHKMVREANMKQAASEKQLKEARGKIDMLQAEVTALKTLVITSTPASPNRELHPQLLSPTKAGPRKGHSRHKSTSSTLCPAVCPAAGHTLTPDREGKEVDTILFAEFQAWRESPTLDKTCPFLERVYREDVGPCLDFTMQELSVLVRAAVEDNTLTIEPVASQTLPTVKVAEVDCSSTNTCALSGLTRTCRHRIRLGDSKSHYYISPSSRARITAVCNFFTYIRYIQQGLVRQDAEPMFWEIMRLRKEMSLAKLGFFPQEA
UniProt Q15758, sequence (Q15758 whole entry, looked up): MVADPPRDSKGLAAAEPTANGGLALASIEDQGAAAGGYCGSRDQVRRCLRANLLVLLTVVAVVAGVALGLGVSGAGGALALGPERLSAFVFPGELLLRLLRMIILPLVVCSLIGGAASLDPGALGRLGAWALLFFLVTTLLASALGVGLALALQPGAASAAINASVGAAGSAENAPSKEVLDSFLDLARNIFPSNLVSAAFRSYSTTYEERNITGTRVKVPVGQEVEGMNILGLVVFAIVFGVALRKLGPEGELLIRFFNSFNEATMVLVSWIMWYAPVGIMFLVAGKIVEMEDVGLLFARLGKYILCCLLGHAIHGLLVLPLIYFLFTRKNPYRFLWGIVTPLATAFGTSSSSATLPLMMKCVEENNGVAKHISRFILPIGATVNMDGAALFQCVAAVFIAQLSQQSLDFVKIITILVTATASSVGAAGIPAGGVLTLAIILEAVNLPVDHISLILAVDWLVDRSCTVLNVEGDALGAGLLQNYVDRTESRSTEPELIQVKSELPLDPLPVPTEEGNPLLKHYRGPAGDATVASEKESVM
UniProt Q9NPQ8, sequence (Q9NPQ8 whole entry, looked up): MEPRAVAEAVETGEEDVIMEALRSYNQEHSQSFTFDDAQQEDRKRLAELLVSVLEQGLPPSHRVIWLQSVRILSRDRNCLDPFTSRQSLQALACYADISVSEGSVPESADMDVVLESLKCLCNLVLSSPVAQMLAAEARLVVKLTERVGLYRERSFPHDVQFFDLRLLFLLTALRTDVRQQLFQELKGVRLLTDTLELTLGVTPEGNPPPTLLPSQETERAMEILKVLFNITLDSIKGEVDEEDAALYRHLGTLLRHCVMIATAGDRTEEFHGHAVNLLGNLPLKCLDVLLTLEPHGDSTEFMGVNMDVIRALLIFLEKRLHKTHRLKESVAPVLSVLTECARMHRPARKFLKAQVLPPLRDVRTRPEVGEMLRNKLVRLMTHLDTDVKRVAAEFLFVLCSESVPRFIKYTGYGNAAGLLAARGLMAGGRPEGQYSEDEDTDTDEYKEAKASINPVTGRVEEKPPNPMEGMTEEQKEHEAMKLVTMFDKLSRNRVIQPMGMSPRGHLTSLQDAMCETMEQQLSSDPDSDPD
UniProt O15027, sequence (O15027 whole entry, looked up): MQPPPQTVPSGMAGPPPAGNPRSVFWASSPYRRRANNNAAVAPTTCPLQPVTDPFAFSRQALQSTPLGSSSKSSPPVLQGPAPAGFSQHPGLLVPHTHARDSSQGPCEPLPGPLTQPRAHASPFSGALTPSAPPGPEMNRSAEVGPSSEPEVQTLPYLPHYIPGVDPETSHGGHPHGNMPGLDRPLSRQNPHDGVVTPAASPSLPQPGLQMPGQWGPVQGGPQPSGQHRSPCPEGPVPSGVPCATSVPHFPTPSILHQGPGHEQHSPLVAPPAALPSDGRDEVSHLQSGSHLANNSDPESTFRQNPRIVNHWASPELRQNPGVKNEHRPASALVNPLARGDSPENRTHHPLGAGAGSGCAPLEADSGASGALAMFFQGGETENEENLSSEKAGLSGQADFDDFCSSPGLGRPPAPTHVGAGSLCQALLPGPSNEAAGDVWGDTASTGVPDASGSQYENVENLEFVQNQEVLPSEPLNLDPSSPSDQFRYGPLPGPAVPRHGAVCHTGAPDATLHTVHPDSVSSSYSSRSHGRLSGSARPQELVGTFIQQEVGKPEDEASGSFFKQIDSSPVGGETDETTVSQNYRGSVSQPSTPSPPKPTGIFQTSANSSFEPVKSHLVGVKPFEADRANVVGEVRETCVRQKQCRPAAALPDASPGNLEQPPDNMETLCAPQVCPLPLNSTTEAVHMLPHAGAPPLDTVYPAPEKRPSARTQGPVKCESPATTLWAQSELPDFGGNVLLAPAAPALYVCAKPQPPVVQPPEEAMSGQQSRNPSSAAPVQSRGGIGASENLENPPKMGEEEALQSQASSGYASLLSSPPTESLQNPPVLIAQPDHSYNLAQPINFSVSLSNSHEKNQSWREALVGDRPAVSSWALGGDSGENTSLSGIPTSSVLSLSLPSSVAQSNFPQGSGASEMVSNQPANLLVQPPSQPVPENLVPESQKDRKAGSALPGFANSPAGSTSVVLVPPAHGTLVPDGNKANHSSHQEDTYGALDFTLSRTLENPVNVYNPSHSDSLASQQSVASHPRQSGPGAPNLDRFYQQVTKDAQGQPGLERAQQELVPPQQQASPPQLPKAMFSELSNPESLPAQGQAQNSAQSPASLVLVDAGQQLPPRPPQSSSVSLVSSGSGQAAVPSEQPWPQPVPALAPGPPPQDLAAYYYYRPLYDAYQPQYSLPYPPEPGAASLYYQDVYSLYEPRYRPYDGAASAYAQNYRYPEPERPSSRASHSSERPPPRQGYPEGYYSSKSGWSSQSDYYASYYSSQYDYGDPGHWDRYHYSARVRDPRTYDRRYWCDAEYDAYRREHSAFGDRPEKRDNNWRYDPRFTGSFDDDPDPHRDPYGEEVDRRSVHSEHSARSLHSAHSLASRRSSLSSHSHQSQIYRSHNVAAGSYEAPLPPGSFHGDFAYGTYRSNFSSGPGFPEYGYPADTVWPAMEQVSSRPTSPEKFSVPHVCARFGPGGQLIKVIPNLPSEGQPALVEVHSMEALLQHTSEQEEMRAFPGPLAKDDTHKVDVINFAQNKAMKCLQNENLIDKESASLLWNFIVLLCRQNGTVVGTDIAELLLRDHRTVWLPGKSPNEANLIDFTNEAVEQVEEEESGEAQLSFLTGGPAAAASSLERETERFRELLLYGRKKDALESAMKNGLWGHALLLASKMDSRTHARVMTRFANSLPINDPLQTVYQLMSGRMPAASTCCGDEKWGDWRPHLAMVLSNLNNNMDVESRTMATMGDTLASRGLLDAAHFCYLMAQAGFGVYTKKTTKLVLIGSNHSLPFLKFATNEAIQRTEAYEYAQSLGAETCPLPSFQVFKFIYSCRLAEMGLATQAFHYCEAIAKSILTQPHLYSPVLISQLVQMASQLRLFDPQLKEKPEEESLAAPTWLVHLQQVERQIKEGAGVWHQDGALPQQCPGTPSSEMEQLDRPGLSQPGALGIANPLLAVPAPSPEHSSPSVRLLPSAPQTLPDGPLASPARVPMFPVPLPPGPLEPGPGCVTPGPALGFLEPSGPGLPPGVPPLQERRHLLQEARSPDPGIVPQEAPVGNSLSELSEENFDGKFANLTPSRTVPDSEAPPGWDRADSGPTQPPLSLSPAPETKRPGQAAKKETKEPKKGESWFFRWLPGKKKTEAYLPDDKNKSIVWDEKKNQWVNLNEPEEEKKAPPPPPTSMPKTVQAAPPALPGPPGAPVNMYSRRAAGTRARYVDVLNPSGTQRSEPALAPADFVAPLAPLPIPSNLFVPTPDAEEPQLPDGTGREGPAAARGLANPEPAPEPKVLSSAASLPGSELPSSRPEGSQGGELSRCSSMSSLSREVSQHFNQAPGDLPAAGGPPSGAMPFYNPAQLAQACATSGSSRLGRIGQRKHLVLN
UniProt Q7L4I2, sequence (Q7L4I2 whole entry, looked up): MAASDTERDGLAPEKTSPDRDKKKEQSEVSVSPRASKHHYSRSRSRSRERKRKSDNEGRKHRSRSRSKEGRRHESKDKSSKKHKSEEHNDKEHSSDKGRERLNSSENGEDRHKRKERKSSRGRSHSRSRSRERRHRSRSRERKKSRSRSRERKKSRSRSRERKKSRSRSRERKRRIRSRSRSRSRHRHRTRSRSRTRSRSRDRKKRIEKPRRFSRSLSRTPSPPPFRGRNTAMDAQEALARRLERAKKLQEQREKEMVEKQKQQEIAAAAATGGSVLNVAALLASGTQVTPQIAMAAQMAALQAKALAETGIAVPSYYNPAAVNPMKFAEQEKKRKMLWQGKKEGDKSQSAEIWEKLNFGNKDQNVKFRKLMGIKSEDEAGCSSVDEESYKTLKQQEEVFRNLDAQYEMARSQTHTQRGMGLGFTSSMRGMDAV
UniProt Q8N0T1, sequence (Q8N0T1 whole entry, looked up): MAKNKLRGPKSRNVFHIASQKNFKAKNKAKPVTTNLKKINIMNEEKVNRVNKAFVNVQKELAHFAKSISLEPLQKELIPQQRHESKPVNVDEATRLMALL
UniProt Q9UKL0, sequence (Q9UKL0 whole entry, looked up): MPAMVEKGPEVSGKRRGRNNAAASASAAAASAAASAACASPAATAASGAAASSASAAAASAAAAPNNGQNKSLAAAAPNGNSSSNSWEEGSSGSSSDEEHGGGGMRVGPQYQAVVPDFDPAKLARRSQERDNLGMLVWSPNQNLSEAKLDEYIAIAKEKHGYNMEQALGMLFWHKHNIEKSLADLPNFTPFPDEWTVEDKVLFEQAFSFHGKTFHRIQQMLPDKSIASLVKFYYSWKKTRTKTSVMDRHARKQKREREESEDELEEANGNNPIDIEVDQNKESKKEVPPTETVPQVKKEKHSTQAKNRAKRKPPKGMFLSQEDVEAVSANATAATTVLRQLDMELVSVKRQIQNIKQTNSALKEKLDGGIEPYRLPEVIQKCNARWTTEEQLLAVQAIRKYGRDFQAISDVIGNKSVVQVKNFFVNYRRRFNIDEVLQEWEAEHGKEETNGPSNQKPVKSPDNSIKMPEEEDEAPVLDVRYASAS

Target | log2 fold change (bafetinib) | log2 fold change [1] | log2 fold change (nilotinib) | log2 fold change [2] | log2 fold change (dasatinib) | log2 fold change [3] | log2 fold change [4] | log2 fold change [5] | log2 fold change (tipifarnib) | log2 fold change (mubritinib) | log2 fold change [6] | log2 fold change [7] | log2 fold change [8] | log2 fold change [9] | log2 fold change (entinostat) | log2 fold change (vorinostat) | log2 fold change (citarinostat) | log2 fold change (silmitasertib) | log2 fold change [10] | log2 fold change [11]
RCOR1 (UniProt Q9UKL0) | 0.011 | 0.021 | -0.034 | -0.107 | -0.063 | -0.062 | -0.005 | 0.033 | -0.087 | 0.07 | 0.035 | -0.104 | -0.03 | -0.133 | 0.189 | 0.082 | 0.007 | 0.016 | -0.043 | -0.103
RABGGTA (UniProt Q92696) | -0.019 | 0.027 | 0.033 | -0.088 | 0.076 | -0.076 | 0.089 | -0.015 | 0.08 | 0.002 | 0.034 | -0.008 | -0.257 (active) | 0.051 | -0.05 | 0.005 | 0.038 | 0.008 | 0.003 | 0.027
RSRC2 (UniProt Q7L4I2) | -0.091 | -0.091 | 0 | -2.11 (active) | 0.002 | -0.028 | -0.007 | -0.056 | 0.012 | 0.02 | -0.05 | 0.111 | -0.001 | -0.019 | -0.01 | -0.029 | 0.038 | -0.13 | 0.023 | -0.034
RPS12 (UniProt P25398) | 0.112 | 0.006 | 0.002 | 0.126 | 0.08 | -0.012 | -0.013 | -0.004 | 0.049 | -0.08 | 0.006 | 0.073 | 0.134 | 0.068 | -0.032 | -0.002 | 0.009 | -0.042 | 0.076 | -0.113
RBIS (UniProt Q8N0T1) | 0.012 | -0.058 | -0.058 | 0.101 | 0.008 | -0.079 | 0.023 | 0.004 | -0.02 | 0.021 | -0.021 | -0.029 | 0.02 | 0.02 | 0.019 | 0.014 | 0.092 | -0.009 | -0.002 | -0.078
RAB3IL1 (UniProt Q8TBN0) | -0.025 | 0.034 | -0.016 | 0.012 | -0.054 | -0.015 | -0.007 | 0.002 | -0.051 | 0.017 | 0.041 | -0.011 | -0.025 | -0.046 | -0.019 | -0.032 | 0.035 | 0.053 | -0.038 | 0.008
SEC16A isoform 5 (UniProt O15027) | 0.023 | 0.096 | 0.017 | -0.048 | -0.169 | 0.021 | -0.006 | -0.051 | 0.012 | -0.081 | 0.006 | -0.072 | -0.14 | 0.055 | 0.071 | 0.154 | 0.071 | -0.007 | 0.191 | -0.022
SLC1A5 (UniProt Q15758) | 0.041 | 0.004 | 0.067 | 0.023 | 0.023 | 0.014 | 0.035 | -0.032 | 0.026 | 0.052 | -0.057 | 0.117 | 0.155 | 0.03 | -0.041 | -0.039 | -0.003 | -0.016 | -0.001 | -0.03
SCAF11 (UniProt Q99590) | 0.173 | -0.144 | 0.078 | -0.007 | 0.144 | 0.379 | -0.05 | -0.03 | 0.067 | 0.052 | 0.019 | 0.073 | 0.129 | -0.003 | -0.054 | 0.12 | -0.13 | -0.038 | 0.147 | -0.29
RIC8A isoform 3 (UniProt Q9NPQ8) | 0.042 | -0.062 | -0.041 | -0.043 | -0.108 | 0.088 | 0.03 | 0.014 | -0.1 | -0.095 | -0.035 | -0.154 | -0.126 | -0.088 | 0.192 | 0.058 | 0.12 | -0.005 | 0.084 | -0.096
SH3GL1 (UniProt Q99961) | -0.018 | 0.069 | -0.084 | -0.18 | -0.262 | -0.014 | 0.055 | 0.02 | -0.114 | 0.122 | -0.049 | -0.088 | -0.106 | -0.032 | 0.143 | 0.082 | 0.068 | 0.028 | 0.006 | -0.041
